C-LANA FP = KSHV C-LANA DNA binding inhibition | MBP-C-LANA/FAM-LBS DNA binding, fluorescence polarization | inhibition, % at 9 µM | actives 0.078% (n = 340,000) | AID 504423;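 active = highest replicate inhibition at or above 60% at 9 µM, even if other replicates fall short; inactive = all replicates below 60% inhibition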
Bcl-xL primary = inhibitors of human Bcl-xL; Q07817; GST-Bcl-xL / FITC-Bim BH3 peptide fluorescence polarization; inhibition, % at 10.9 µM; actives 0.7% (n = 320,000); AID 2129;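 active = inhibition above the mean of all tested compounds plus 3 SD, cutoff set per campaign, cut at about 30% in these data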;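 note: inhibitors lower millipolarization by displacing the labeled peptide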
Keap1 Nrf2 FP = Keap1-Nrf2 (human) interaction inhibition; AID 504523; inhibition, % at 9.4 µM; Keap1 Kelch-Nrf2 peptide fluorescence polarization, 1536-well; actives 0.15% (n = 340,000); in the data active = inhibition above about 12%; inconclusive = no clear call, values can overlap the other calls; inactive = below about 7.3%;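 note: human Keap1 Kelch domain with fluorescein labeled Nrf2 9mer peptide probe; higher means more block of Keap1 binding to Nrf2 peptide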
Target sequence (Q14145 whole entry, looked up, the tested form may be a part): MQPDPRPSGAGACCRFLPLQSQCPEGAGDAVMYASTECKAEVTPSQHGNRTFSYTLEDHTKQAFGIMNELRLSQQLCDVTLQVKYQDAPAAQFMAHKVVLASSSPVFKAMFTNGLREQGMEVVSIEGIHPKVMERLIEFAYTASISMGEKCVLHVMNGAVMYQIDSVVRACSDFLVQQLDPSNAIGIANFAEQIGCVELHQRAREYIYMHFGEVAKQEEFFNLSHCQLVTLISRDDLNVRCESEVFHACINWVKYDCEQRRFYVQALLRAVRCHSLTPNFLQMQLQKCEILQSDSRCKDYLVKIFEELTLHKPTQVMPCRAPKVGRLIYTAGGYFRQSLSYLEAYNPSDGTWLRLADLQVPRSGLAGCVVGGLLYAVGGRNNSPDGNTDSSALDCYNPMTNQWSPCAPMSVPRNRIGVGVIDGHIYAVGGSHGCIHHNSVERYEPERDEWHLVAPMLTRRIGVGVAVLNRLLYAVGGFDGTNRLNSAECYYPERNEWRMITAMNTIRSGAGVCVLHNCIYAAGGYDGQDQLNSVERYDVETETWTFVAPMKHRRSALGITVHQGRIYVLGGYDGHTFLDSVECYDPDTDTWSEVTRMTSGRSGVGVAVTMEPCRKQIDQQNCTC
E coli Lon inh = inhibits E. coli Lon protease | P0A9M0 | purified E. coli Lon protease, fluorescence polarization | inhibition, % at 7.94 µM | actives 0.42% (n = 360,000); in the data active = inhibition above about 13%, passing the limit was not always enough
GLD-1 TGE inh = GLD-1-TGE RNA interaction inhibition (C. elegans). Q17339. purified GLD-1 + fluorescein TGE RNA, fluorescence polarization. inhibition, % at 5.96 µM. actives 0.44% (n = 320,000). AID 2280;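 active = percent inhibition above a per-plate cutoff, the plate mean of test compounds plus 3 SD, cut at about 30% in these data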
MEX-5 binding = C. elegans MEX-5 TCR-2 RNA binding activity; actives 0.38% (n = 300,000); MEX-5/FITC-TCR2 RNA binding, fluorescence polarization; hits give low values; activity score (negative = inhibition of binding), % at 10 µM; AID 1832;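 active = inhibition past about -25% in most replicates, and total fluorescence under double the plate's negative control median, limit read from the data; inconclusive = replicates evenly split on the limit, or fluorescence at least double controls; inactive = too little inhibition in most replicates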
Numbers stand for hits; – = inactive; ? = inconclusive; · = no result shown; + = active, no number. Only some compounds are listed: those with a hit (about 1.2% of all), similar ones and a draw of the others.

SMILES	C-LANA FP	Bcl-xL primary	Keap1 Nrf2 FP	E coli Lon inh	GLD-1 TGE inh	MEX-5 binding
O=C1CNC(=O)/C(=C\c2ccccc2)N1	–	–	–	–	–	–
Cc1nc2ccc(NC(=O)NC(=O)c3c(Cl)cccc3Cl)cc2o1	–	43.1	–	–	–	–
COc1ccc(S(=O)(=O)N(C)C[C@@H]2OCc3cnnn3CCCC(=O)N([C@@H](C)CO)C[C@@H]2C)cc1	·	·	·	–	·	·
CC(C)NS(=O)(=O)c1ccc(CCC(=O)NCc2ccc3c(c2)OCO3)cc1	–	–	–	–	–	–
N#CC1(NC(=O)COC(=O)C2=COCCO2)CCCCC1	·	–	194.2	–	–	·
O=C1C=C(O)c2c(O)cc(O)c(O)c2C1=O	117.3	–	19.2	–	–	-99.7
CCCOC(=O)c1cc(-c2ccc(/C=C3/C(=O)N(C)C(=O)C(C#N)=C3C)o2)ccc1Cl	–	–	–	–	–	·
COc1ccccc1C1C=C(c2ccc(Cl)cc2)Nc2nc(N3C(=O)CCC3=O)nn21 (stereo not given)	–	–	–	–	–	·
CC1Oc2cc3oc4c(O)c(O)ccc4c(=O)c3c(O)c2C1(C)C (stereo not given)	–	–	–	–	31	–
O=C(CCC(=O)c1ccc(Cl)cc1)OCn1nnc2ccccc2c1=O	–	·	–	–	–	·
O=C1NC(=S)S/C1=C/c1ccc(N2CCOCC2)o1	–	47	–	–	–	?
Oc1ccc2cccnc2c1	–	40.3	–	–	–	–
COc1ccc(N2C(=O)C(Cl)=C(Nc3ccccc3OC)C2=O)cc1	–	–	–	–	–	–
COc1ccc(C2C=C(c3ccc(Cl)cc3)Nc3nc(NC(C)=O)nn32)cc1 (stereo not given)	·	138.9	·	·	118.8	·
CCCNS(=O)(=O)c1ccc(OCC(=O)NCC2CCCO2)cc1 (stereo not given)	–	–	–	–	–	–
CN1CCc2c(sc3c2c(=O)n(-c2ccc(Cl)cc2)c2nncn32)C1	–	–	–	–	–	–
CC1(C)CC(NS(=O)(=O)c2ccc(S(N)(=O)=O)cc2)CC(C)(C)N1	–	97	–	–	89	–
NC(=S)N/N=C/c1ccc(C(F)(F)F)cc1	–	–	–	–	–	–
COC(=O)C1=C(C)N(Cc2ccccc2)C(=NCC(C)C)N[C@H]1c1ccccc1	·	44	·	·	31	?
Cc1cc(C(=O)N/N=C/c2ccc(-c3cccc(Cl)c3Cl)o2)n[nH]1	–	–	–	–	–	-38.1
Cc1ccc(F)cc1C(=O)N1CCCC1(C)C(=O)NCC(C)C (stereo not given)	·	·	·	–	·	·
CC(C)OC(=O)CC(=O)c1sc2nc3c(cc2c1N)CN(C)CC3	·	84	·	·	53	-31
CC(C)N1CCc2c(sc(NC(=O)c3ccc4ccccc4c3)c2C(N)=O)C1	–	–	–	–	–	-37.4
Cc1ccc(-n2c(C)cc3c2CCCC3=O)cc1	–	30.6	–	–	–	–
CSc1ccc(C2Nc3cccc4cccc(c34)N2)cc1	–	–	–	–	–	–
SMILES	C-LANA FP	Bcl-xL primary	Keap1 Nrf2 FP	E coli Lon inh	GLD-1 TGE inh	MEX-5 binding
O=C1CSC(=S)N1Nc1ccccc1	–	·	–	–	·	·
COc1ccc(S(=O)(=O)/N=C2/NC(=O)/C(=C\c3cc(OC)c(OC)cc3[N+](=O)[O-])S2)cc1	–	–	–	–	–	–
Clc1ccccc1-c1cc2nc(NCc3ccco3)ccn2n1	·	·	·	–	·	·
CCC(C)Sc1ccc(-c2nc3ccc(C)cn3c2NC2CCCCC2)cc1 (stereo not given)	–	48	–	·	–	–
Cc1cc(C)n2nc(-c3ccccc3)c(-c3ccccc3)c2n1	–	–	–	–	–	–
CCC1(c2ccc(Cl)cc2)NC(=O)N(CC(=O)NC2CCCCCC2)C1=O (stereo not given)	–	·	–	–	·	·
O=c1c(-c2ccco2)[n+]([O-])c2ccccc2n1OCc1ccccc1	–	30	–	–	38	–
O=C1c2ccccc2-c2onc3ccc(NCCCn4ccnc4)c1c23	·	+	·	·	197.8	?
O=C(O)c1ccccc1NS(=O)(=O)c1ccc(NNC(=S)Nc2ccc(OC(F)F)cc2)c([N+](=O)[O-])c1	–	·	–	–	·	-42
NS(=O)(=O)c1ccc(-c2cccc(/C=C3\SC(=O)NC3=O)c2)cc1	–	–	–	–	–	-36
FC(F)(F)c1ccc(-c2cccc3c2C2CC3CCN2C(=S)NCCc2ccccc2)cc1 (stereo not given)	·	·	·	–	·	·
COc1ccc(-c2noc(CCC(=O)N3CCN(c4cccc(C)c4C)CC3)n2)cc1	–	·	–	–	·	·
CCC[n+]1c2ccccc2cc2ccccc21	–	36.5	–	–	–	–
CNC(=O)Nc1ccc2nc(C)oc2c1	–	–	–	–	–	–
O=C(CCc1nc2ccccc2c(=O)[nH]1)NNC(=O)c1ccc(F)cc1	–	–	–	–	–	·
Cn1cnc2nc[nH]c2c1=O	–	·	–	–	·	·
NC(=O)C1CCCN(C(=O)c2cccc(S(=O)(=O)N3CCCCCC3)c2)C1 (stereo not given)	–	–	–	–	–	·
O=C1S/C(=C/c2ccc(N3CCOCC3)o2)C(=O)N1Cc1ccc(F)cc1	–	–	–	–	–	–
Cc1cc[n+](C2=C([O-])c3ccccc3C(=O)/C2=N\S(=O)(=O)c2cccs2)cc1C	–	–	–	–	–	-33.7
N#C/C(=C\c1cc(O)c(O)c(O)c1)C(N)=O	–	–	–	–	–	-26.8
COc1ccc(NC(=O)CSc2nnc3n2CCCCC3)cc1S(=O)(=O)N(C)C	·	·	·	–	·	·
CC(=O)c1ccc(C(=O)Nc2sc3c(c2C(N)=O)CCN(Cc2ccccc2)C3)cc1	–	–	–	–	–	-37.4
NC(=O)c1c(NC(=O)C2COc3ccccc3O2)sc2c1CCN(Cc1ccccc1)C2 (stereo not given)	–	–	–	–	–	-61.6
Cc1ccc2[nH]c(=O)c(C(c3nnnn3CC3CCCO3)N3CCCc4ccccc43)cc2c1 (stereo not given)	–	41.8	–	–	–	–
COc1cccc(N=Nc2c(=O)[nH]n3c(=O)cc(C)[nH]c23)c1	–	–	–	–	–	-32
O=C(COC(=O)[C@@H]1CC(O)CN1S(=O)(=O)c1ccc2c(c1)OCCO2)Nc1cc(F)ccc1F (stereo not given in full)	–	·	–	–	–	·
COc1ccc2nc3cccc(OC)c3nc2c1	–	45.9	–	–	–	–
CCCOc1ccc(N)cc1N	–	117	–	–	–	–

Compound activity deposited in PubChem by several laboratories.
